# Results published in PMC5540273 (PLoS ONE, 2017).
# Legend:
# Conditions in all cases: concentration: 1 μM, replicates: in singlicate; n = 1
# YES = test system: T1, YES
# T1 construct: gene YES1
# YSK1 = test system: T2, YSK1
# T2 construct: gene STK25
# YSK4 = test system: T3, YSK4
# T3 construct: gene MAP3K19
# ZAK = test system: ZAK
# ZAP70 = test system: ZAP70
# p38-alpha = test system: T4, p38-alpha
# T4 construct: gene MAPK14
# p38-beta = test system: T5, p38-beta
# T5 construct: gene MAPK11
# p38-delta = test system: p38-delta
# p38-gamma = test system: T6, p38-gamma
# T6 construct: gene MAPK12
# 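Note: KINOMEscan kinase panel screen.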
Compound,%Inh (YES),%Inh (YSK1),%Inh (YSK4),%Inh (ZAK),%Inh (ZAP70),%Inh (p38-alpha),%Inh (p38-beta),%Inh (p38-delta),%Inh (p38-gamma)
Cc1nnc(-c2ccc3occ(-c4ccc(S(C)=O)cc4)c3c2)[nH]1 (stereo not drawn),0%,0%,44%,8%,0%,13%,0%,3%,9%
Cc1cccc(-c2cc(Nc3ccncc3)c3ccccc3n2)n1 [GSK223675],0%,8%,13%,82%,0%,12%,0%,42%,22%
CCCc1ccc(S(=O)(=O)NC2CCN(c3ccnc(Nc4ccc(F)cc4)n3)C2)cc1 (stereo not drawn) [GSK1379715],22%,100%,31%,67%,0%,3%,0%,29%,0%
CN1C(=O)C(Nc2ccc(Cl)c(C(=O)O)c2)=C(c2ccc(Cl)cc2)C1=O [SB-404290],6%,0%,4%,0%,1%,5%,2%,0%,27%
Cc1cccc(-c2nc(Nc3ccc4[nH]ncc4c3)c3ccccc3n2)n1 [GW857175],13%,0%,19%,0%,31%,0%,32%,0%,50%
C[C@@H]1CCCCN1c1cc(-c2ccc3c(N)n[nH]c3c2)nc(N)n1 [GSK2258759],14%,0%,0%,0%,0%,80%,0%,26%,0%
CC(C)(C)c1ccc(C(=O)Nc2cn3cc(Cl)ccc3n2)cc1,0%,0%,5%,0%,4%,0%,0%,39%,10%
Cc1c(O)cccc1Nc1ccnc2ccc(C(F)(F)F)cc12.Cl [GW466413],20%,0%,11%,1%,0%,0%,0%,24%,0%
COc1ccc2nc(-c3cccc(C)n3)nc(Nc3ccncc3)c2c1 [GSK204919],13%,0%,13%,0%,0%,58%,0%,12%,0%
COc1cccc(-c2cc(-c3c[nH]nc3-c3ccccn3)ccn2)c1 [GW680338],0%,0%,0%,0%,10%,27%,7%,20%,0%
Cc1cc(N2Cc3ccccc3C2)nc(Nc2ccc(S(=O)(=O)N3CCOCC3)cc2)n1.Cl [GSK1669917],5%,0%,0%,0%,0%,3%,0%,46%,3%
CCn1c(-c2ccccn2)nc2cnccc21 [SB-736398],3%,100%,44%,5%,6%,0%,0%,23%,0%
CS(=O)(=O)c1ccc(-c2c(-c3ncn[nH]3)sc(N3CCOCC3)c2C#N)cc1,13%,0%,18%,0%,0%,6%,11%,34%,33%
O=C(O)COc1ncnc2cc(-c3ccc4[nH]ncc4c3)sc12,0%,0%,83%,6%,14%,20%,16%,32%,21%
COc1ccc(C2=C(Nc3cccc(C(=O)O)c3)C(=O)NC2=O)cc1 [SB-390765],11%,0%,0%,13%,0%,4%,6%,2%,29%
COc1ccc(Nc2nccc(-c3cccc(NC(=O)c4cc5cc(F)ccc5[nH]4)c3)n2)cc1 [GSK1229782],29%,31%,79%,22%,0%,27%,0%,45%,48%
Nc1ncnc2[nH]c(-c3ccccc3)nc12 [AH5015],18%,0%,94.4%,33%,0%,0%,0%,6%,0%
